Laboratory results reported in PMC11006913.
Residue numbers refer to the chain shown, from its start.

How the values were obtained:
Assay in all cases: PBM; 200 nM protein, PBS
Conditions in all cases: dsDNA, one strand shown
[1] = target: T1, VENTX (Homo sapiens, UniProt O95231 78-163, R121Q)
T1 sequence: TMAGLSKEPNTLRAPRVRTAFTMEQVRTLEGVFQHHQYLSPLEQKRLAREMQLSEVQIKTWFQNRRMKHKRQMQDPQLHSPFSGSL

[2] = target: T2, SIX6 (Homo sapiens, UniProt O95475 114-200, L167I)
T2 sequence: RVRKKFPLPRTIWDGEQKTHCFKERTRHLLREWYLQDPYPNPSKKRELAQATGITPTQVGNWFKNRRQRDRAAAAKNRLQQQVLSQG

[3] = target: HOXC9 (Homo sapiens, UniProt P31274 178-260, K195R)
[4] = target: T3, VENTX (Homo sapiens, UniProt O95231 78-163)
T3 sequence: T1 sequence with Q44R

[5] = target: T4, SIX6 (Homo sapiens, UniProt O95475 114-200, L143V)
T4 sequence: T2 sequence with L30V, I54L

[6] = target: HOXC10 (Homo sapiens, UniProt Q9NYD6 254-340)
[7] = target: T5, SIX6 (Homo sapiens, UniProt O95475 114-200, H141N)
T5 sequence: T2 sequence with H28N, I54L

[8] = target: T6, SIX6 (Homo sapiens, UniProt O95475 114-200, T165P)
T6 sequence: T2 sequence with T52P, I54L

[9] = target: T7, VENTX (Homo sapiens, UniProt O95231 78-163, Y115F)
T7 sequence: T1 sequence with Y38F, Q44R

[10] = target: T8, SIX6 (Homo sapiens, UniProt O95475 114-200, L167M)
T8 sequence: T2 sequence with I54M

[11] = target: T9, SIX6 (Homo sapiens, UniProt O95475 114-200, L143M)
T9 sequence: T2 sequence with L30M, I54L

[12] = target: T10, SIX6 (Homo sapiens, UniProt O95475 114-200, L143I)
T10 sequence: T2 sequence with L30I, I54L

[13] = target: T11, SIX6 (Homo sapiens, UniProt O95475 114-200, T165G)
T11 sequence: T2 sequence with T52G, I54L

[14] = target: T12, SIX6 (Homo sapiens, UniProt O95475 114-200, T139Q)
T12 sequence: T2 sequence with T26Q, I54L

[15] = target: HOXC9 (Homo sapiens, UniProt P31274 178-260)
[16] = target: T13, SIX6 (Homo sapiens, UniProt O95475 114-200, T165A)
T13 sequence: T2 sequence with T52A, I54L

[17] = target: HOXC9 (Homo sapiens, UniProt P31274 178-260, R193K)
[18] = target: HOXC10 (Homo sapiens, UniProt Q9NYD6 254-340, K271E)
[19] = target: T14, SIX6 (Homo sapiens, UniProt O95475 114-200, L167V)
T14 sequence: T2 sequence with I54V

[20] = target: PROP1 (Homo sapiens, UniProt O75360 56-141)
[21] = target: T15, SIX6 (Homo sapiens, UniProt O95475 114-200)
T15 sequence: T2 sequence with I54L

[22] = target: PROP1 (Homo sapiens, UniProt O75360 56-141, R99H)
[23] = target: T16, SIX6 (Homo sapiens, UniProt O95475 114-200, T165I)
T16 sequence: T2 sequence with T52I, I54L

[24] = target: HOXC9 (Homo sapiens, UniProt P31274 178-260, R222W)
[25] = target: PROP1 (Homo sapiens, UniProt O75360 56-141, F88S)
[26] = target: HOXB9 (Homo sapiens, UniProt P17482 171-250, T197M)
[27] = target: HOXB9 (Homo sapiens, UniProt P17482 171-250)
[28] = target: ALX3 (Homo sapiens, UniProt O95076 139-225, N203Q)
[29] = target: ALX3 (Homo sapiens, UniProt O95076 139-225)
[30] = target: ALX3 (Homo sapiens, UniProt O95076 139-225, L168Q)
[31] = target: HOXB9 (Homo sapiens, UniProt P17482 171-250, R186Q)
[32] = target: ALX3 (Homo sapiens, UniProt O95076 139-225, L168V)
[33] = target: ALX3 (Homo sapiens, UniProt O95076 139-225, N203S)
ALX3 (Homo sapiens, UniProt O95076 139-225, N203S), sequence (O95076 139-225 N203S): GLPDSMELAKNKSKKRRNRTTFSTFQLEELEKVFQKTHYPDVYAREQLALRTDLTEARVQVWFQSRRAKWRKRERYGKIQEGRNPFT

HOXC10 (Homo sapiens, UniProt Q9NYD6 254-340, K271E), sequence (Q9NYD6 254-340 K271E): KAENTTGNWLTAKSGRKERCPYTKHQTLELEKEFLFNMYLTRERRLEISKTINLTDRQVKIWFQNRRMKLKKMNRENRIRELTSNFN
HOXC9 (Homo sapiens, UniProt P31274 178-260, R193K), sequence (P31274 178-260 R193K): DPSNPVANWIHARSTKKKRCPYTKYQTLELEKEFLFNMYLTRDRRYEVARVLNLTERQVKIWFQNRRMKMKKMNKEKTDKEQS
HOXB9 (Homo sapiens, UniProt P17482 171-250, R186Q), sequence (P17482 171-250 R186Q): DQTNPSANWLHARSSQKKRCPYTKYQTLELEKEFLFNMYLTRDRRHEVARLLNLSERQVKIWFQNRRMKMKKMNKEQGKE
HOXC10 (Homo sapiens, UniProt Q9NYD6 254-340), sequence (Q9NYD6 254-340): as the sequence (Q9NYD6 254-340 K271E) above, with E18K counted along it
PROP1 (Homo sapiens, UniProt O75360 56-141, R99H), sequence (O75360 56-141 R99H): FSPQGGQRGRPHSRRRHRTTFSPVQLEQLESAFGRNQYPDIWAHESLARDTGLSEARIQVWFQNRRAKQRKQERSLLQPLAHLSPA
ALX3 (Homo sapiens, UniProt O95076 139-225), sequence (O95076 139-225): as the sequence (O95076 139-225 N203S) above, with S65N counted along it
HOXC9 (Homo sapiens, UniProt P31274 178-260), sequence (P31274 178-260): as the sequence (P31274 178-260 R193K) above, with K16R counted along it
PROP1 (Homo sapiens, UniProt O75360 56-141, F88S), sequence (O75360 56-141 F88S): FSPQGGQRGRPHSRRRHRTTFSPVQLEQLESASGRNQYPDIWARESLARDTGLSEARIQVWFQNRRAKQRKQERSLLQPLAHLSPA
ALX3 (Homo sapiens, UniProt O95076 139-225, N203Q), sequence (O95076 139-225 N203Q): as the sequence (O95076 139-225 N203S) above, with S65Q counted along it
PROP1 (Homo sapiens, UniProt O75360 56-141), sequence (O75360 56-141): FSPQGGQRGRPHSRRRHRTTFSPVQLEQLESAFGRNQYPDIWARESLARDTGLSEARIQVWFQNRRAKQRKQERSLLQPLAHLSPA
HOXC9 (Homo sapiens, UniProt P31274 178-260, R222W), sequence (P31274 178-260 R222W): as the sequence (P31274 178-260 R193K) above, with K16R, R45W counted along it
HOXB9 (Homo sapiens, UniProt P17482 171-250), sequence (P17482 171-250): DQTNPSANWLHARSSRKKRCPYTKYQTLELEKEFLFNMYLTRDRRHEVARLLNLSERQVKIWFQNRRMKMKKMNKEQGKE
HOXB9 (Homo sapiens, UniProt P17482 171-250, T197M), sequence (P17482 171-250 T197M): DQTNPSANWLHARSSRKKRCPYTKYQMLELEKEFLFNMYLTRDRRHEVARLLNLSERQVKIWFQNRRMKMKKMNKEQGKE
ALX3 (Homo sapiens, UniProt O95076 139-225, L168V), sequence (O95076 139-225 L168V): as the sequence (O95076 139-225 N203S) above, with L30V, S65N counted along it
ALX3 (Homo sapiens, UniProt O95076 139-225, L168Q), sequence (O95076 139-225 L168Q): as the sequence (O95076 139-225 N203S) above, with L30Q, S65N counted along it
HOXC9 (Homo sapiens, UniProt P31274 178-260, K195R), sequence (P31274 178-260 K195R): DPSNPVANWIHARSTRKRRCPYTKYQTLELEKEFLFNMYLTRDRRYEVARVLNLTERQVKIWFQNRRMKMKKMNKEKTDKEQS

Question: With GCTTGGCC as the sequence, how does the binding signal [1] read?
Answer: 7.86 upbm affinity estimate (log intensity, higher = more binding, comparable within an allelic series)

Question: And the binding signal [2]?
Answer: 8.94 upbm affinity estimate (log intensity, higher = more binding, comparable within an allelic series)

Question: And the binding signal [3]?
Answer: 9.68 upbm affinity estimate (log intensity, higher = more binding, comparable within an allelic series)

Question: What about the binding signal [4] of the same sequence?
Answer: 7.97 upbm affinity estimate (log intensity, higher = more binding, comparable within an allelic series)

Question: And the binding signal [5]?
Answer: 8.84 upbm affinity estimate (log intensity, higher = more binding, comparable within an allelic series)

Question: What about the binding signal [6] of the same sequence?
Answer: 10.1 upbm affinity estimate (log intensity, higher = more binding, comparable within an allelic series)

Question: What about the binding signal [7] of the same sequence?
Answer: 8.96 upbm affinity estimate (log intensity, higher = more binding, comparable within an allelic series)

Question: What about the binding signal [8] of the same sequence?
Answer: 8.86 upbm affinity estimate (log intensity, higher = more binding, comparable within an allelic series)

Question: What about the binding signal [9] of the same sequence?
Answer: 7.9 upbm affinity estimate (log intensity, higher = more binding, comparable within an allelic series)

Question: What about the binding signal [10] of the same sequence?
Answer: 8.89 upbm affinity estimate (log intensity, higher = more binding, comparable within an allelic series)

Question: And the binding signal [11]?
Answer: 8.89 upbm affinity estimate (log intensity, higher = more binding, comparable within an allelic series)

Question: What about the binding signal [12] of the same sequence?
Answer: 8.86 upbm affinity estimate (log intensity, higher = more binding, comparable within an allelic series)

Question: And the binding signal [13]?
Answer: 8.99 upbm affinity estimate (log intensity, higher = more binding, comparable within an allelic series)

Question: What about the binding signal [14] of the same sequence?
Answer: 9.01 upbm affinity estimate (log intensity, higher = more binding, comparable within an allelic series)

Question: And the binding signal [15]?
Answer: 9.78 upbm affinity estimate (log intensity, higher = more binding, comparable within an allelic series)

Question: And the binding signal [16]?
Answer: 8.94 upbm affinity estimate (log intensity, higher = more binding, comparable within an allelic series)

Question: And the binding signal [17]?
Answer: 9.65 upbm affinity estimate (log intensity, higher = more binding, comparable within an allelic series)

Question: And the binding signal [18]?
Answer: 10 upbm affinity estimate (log intensity, higher = more binding, comparable within an allelic series)

Question: And the binding signal [19]?
Answer: 8.95 upbm affinity estimate (log intensity, higher = more binding, comparable within an allelic series)

Question: What about the binding signal [20] of the same sequence?
Answer: 6.59 upbm affinity estimate (log intensity, higher = more binding, comparable within an allelic series)

Question: And the binding signal [21]?
Answer: 8.89 upbm affinity estimate (log intensity, higher = more binding, comparable within an allelic series)

Question: And the binding signal [22]?
Answer: 6.63 upbm affinity estimate (log intensity, higher = more binding, comparable within an allelic series)

Question: And the binding signal [23]?
Answer: 8.91 upbm affinity estimate (log intensity, higher = more binding, comparable within an allelic series)

Question: What about the binding signal [24] of the same sequence?
Answer: 9.69 upbm affinity estimate (log intensity, higher = more binding, comparable within an allelic series)

Question: And the binding signal [25]?
Answer: 6.65 upbm affinity estimate (log intensity, higher = more binding, comparable within an allelic series)

Question: ACCATTAG was tested. Which binding signal [1] did it give?
Answer: 11.7 upbm affinity estimate (log intensity, higher = more binding, comparable within an allelic series)

Question: How did the binding signal [1] turn out when GACCCAGC was run?
Answer: 8.18 upbm affinity estimate (log intensity, higher = more binding, comparable within an allelic series)

Question: What about the binding signal [26] of the same sequence?
Answer: 8.5 upbm affinity estimate (log intensity, higher = more binding, comparable within an allelic series)

Question: And the binding signal [4]?
Answer: 8.16 upbm affinity estimate (log intensity, higher = more binding, comparable within an allelic series)

Question: What about the binding signal [9] of the same sequence?
Answer: 8.12 upbm affinity estimate (log intensity, higher = more binding, comparable within an allelic series)

Question: And the binding signal [27]?
Answer: 8.47 upbm affinity estimate (log intensity, higher = more binding, comparable within an allelic series)

Question: And the binding signal [28]?
Answer: 7.75 upbm affinity estimate (log intensity, higher = more binding, comparable within an allelic series)

Question: What about the binding signal [29] of the same sequence?
Answer: 7.56 upbm affinity estimate (log intensity, higher = more binding, comparable within an allelic series)

Question: And the binding signal [30]?
Answer: 7.85 upbm affinity estimate (log intensity, higher = more binding, comparable within an allelic series)

Question: What about the binding signal [31] of the same sequence?
Answer: 8.49 upbm affinity estimate (log intensity, higher = more binding, comparable within an allelic series)

Question: And the binding signal [32]?
Answer: 7.79 upbm affinity estimate (log intensity, higher = more binding, comparable within an allelic series)

Question: What about the binding signal [33] of the same sequence?
Answer: 7.8 upbm affinity estimate (log intensity, higher = more binding, comparable within an allelic series)
